Experimental data published in PubChem BioAssay.
Values joined by “and” are separate entries in the source; they are usually repeats but may differ in a detail not shown here. Equal values may be shown once. Active and inactive are the calls of the source.

Experiments:
[1] = A549 cell viability effects, profiling panel, calcein-AM fluorescence, 48 h, basal (AID 1162); conditions: higher = more signal
[2] = adipocyte viability effects, profiling panel, cell-based, 3T3-L1 adipocytes, calcein-AM fluorescence, 48 h, basal (AID 1163); conditions: 3T3-L1 adipocytes viability, higher = more signal
[3] = HepG2 cell viability effects, profiling panel, calcein-AM fluorescence, 48 h, basal (AID 1164); conditions: higher = more signal
[4] = MM1S cell viability effects, profiling panel, calcein-AM fluorescence, 48 h, basal (AID 1165); conditions: higher = more signal;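 note: viability of MM1S multiple myeloma cells under basal unstimulated conditions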
[5] = basal RPMI8226 viability, no added stimulus, profiling panel, cell-based, calcein-AM fluorescence, 48 h, PK04 Diversity Set (AID 1166); conditions: higher = more signal; RPMI8226 myeloma viability, calcein-AM fluorescence, 48 h unless noted;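 note: cells grown under basal conditions without added stimulus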
[6] = basal HepG2 mitochondrial membrane potential changes, profiling panel, cell-based, JC-1 fluorescence, 24 h, 100 nL compound (AID 1167); conditions: higher = more signal
[7] = basal 3T3-L1 adipocyte mitochondrial potential changes, profiling panel, cell-based, JC-1 fluorescence, 3T3-L1 adipocytes, 24 h, 100 nL compound (AID 1168); conditions: JC-1 mitochondrial fluorescence; higher = more signal, called active from +8 up or from −8 down unless noted
[8] = basal RPMI8226 mitochondrial membrane potential changes, profiling panel, cell-based, JC-1 fluorescence, 24 h, 100 nL compound (AID 1169); conditions: higher = more signal; RPMI8226 myeloma, JC-1 mitochondrial potential fluorescence, 24 h unless noted
[9] = basal MM1S mitochondrial membrane potential changes, profiling panel, cell-based, JC-1 fluorescence, 24 h, 100 nL compound (AID 1170); conditions: higher = more signal
[10] = A549 lung cancer cell viability effects, profiling panel, resazurin fluorescence, 24 h, PK04 Diversity Set (AID 1171); conditions: higher = more signal, called active from +8 up or from −8 down unless noted
Note: test concentration not given here.

| SMILES | z-score [1] | z-score [2] | z-score [3] | z-score [4] | z-score [5] | z-score [6] | z-score [7] | z-score [8] | z-score [9] | z-score [10] |
| --- | --- | --- | --- | --- | --- | --- | --- | --- | --- | --- |
| O=P(c1ccccc1)(c1ccccc1)N1CC2(CC2)CC(O)(c2ccccc2)C1 (stereo not given) | -1.76 | -0.388 | -1.15 | -0.183 | -0.475 | -0.846 | -0.654 (inactive) | 0.232 | -0.372 | -0.488 (inactive) |
| CCCC[C@@H]1C[C@H]1[C@@H](NP(=O)(c1ccccc1)c1ccccc1)c1ccc(Cl)cc1 | -0.656 | -1.31 | -0.868 | -2.05 | -4.62 | -1.35 | -0.729 (inactive) | -0.861 | -1.11 | 2.22 (inactive) |
| C[C@@H]1OC=C2[C@@H](O)[C@H]3O[C@H]3C(=O)[C@]23[C@H]1[C@H]1C2=C([C@@H](O)[C@H]4O[C@H]4C2=O)[C@@H]3O[C@@H]1C | 0.304 | 0.441 | 0.0428 | -0.297 | -0.594 | -0.888 | -0.3 (inactive) | 0.0604 | 0.144 | 0.703 (inactive) |
| C=C(CC1(C(C)NP(=O)(c2ccccc2)c2ccccc2)CC1)c1ccccc1 (stereo not given) | -2.12 | 0.844 | -1.07 | -3.18 | -4.71 | -2.36 | -0.793 (inactive) | -0.819 | -0.133 | 2.93 (inactive) |
| CC1N(P(=O)(c2ccccc2)c2ccccc2)CC(O)(c2ccccc2)CC12CC2 (stereo not given) | -1.2 and -1.31 | -0.216 and -0.899 | -1.5 and -1.05 | -0.187 and -0.545 | -1.7 and -1.4 | -0.722 and -1.02 | -1.04 (inactive) and -1.11 (inactive) | 0.655 and -0.4 | -0.307 and -0.694 | 0.146 (inactive) and 1.49 (inactive) |
| CCOC(=O)[C@H]1CC=C2C(=O)Oc3ccccc3[C@@H]21 | -0.961 | -0.214 | -1.13 | -1.35 | -0.132 | -0.417 | 0.846 (inactive) | 0.979 | -1.08 | 0.991 (inactive) |
| COC(=O)NCC=Cc1nc(CCC=CC(=O)O[C@H]2CC3CC(=O)O[C@@H](C=CCC(C)C)C[C@@H]4CC[C@H](C)[C@@H](C[C@@H](OC)C[C@H](C2)O3)O4)co1 | -1.61 | -0.804 | -1.29 | -2.61 | -2.97 | 0.49 | 0.249 (inactive) | -0.908 | -2.54 | -4.04 (inactive) |
| COC(=O)[C@H]1C(=O)c2ccccc2O[C@@](C(=O)OC)(c2ccccc2)[C@@H]1c1ccccc1 | -0.513 | -0.328 | 0.159 | -1.16 | -0.144 | -0.598 | -0.31 (inactive) | -0.203 | 0.271 | -0.002 (inactive) |
| CCCC=C(CCC)[C@@H](NP(=O)(c1ccccc1)c1ccccc1)c1ccccc1 | -0.0868 | -0.298 | 0.559 | -0.687 | -1.27 | -1.95 | 0.21 (inactive) | 0.368 | -1.5 | 1.82 (inactive) |
| C=C(CC1(CNP(=O)(c2ccccc2)c2ccccc2)CC1)c1ccccc1 | -1.21 | -0.457 | -1.36 | -0.159 | -0.614 | -1.41 | -0.531 (inactive) | 0.29 | -0.987 | 0.344 (inactive) |
| c1ccc(-c2cc3c(nc2-c2ccccc2)CCNC3)cc1 | 0.765 | -0.106 | 0.246 | 0.195 | 0.145 | 0.506 | -0.239 (inactive) | 0.179 | -0.0254 | 0.983 (inactive) |
| COC(=O)[C@H]1[C@H](c2ccccc2)C(=O)[C@]2(O)c3ccccc3O[C@@]12c1ccccc1 | 0.594 | 0.833 | -0.0328 | 0.391 | 0.001 | 0.338 | -0.113 (inactive) | 0.289 | -0.0594 | -1.73 (inactive) |
| OCc1ccc(C2=CC(C3CC3)N(Cc3sc4ccccc4c3Cl)CC2)cc1 (stereo not given) | -1.09 | 0.656 | -0.328 | -3.17 | -3.29 | 0.353 | 0.501 (inactive) | -0.913 | -0.434 | -0.497 (inactive) |
| COC(=O)[C@@]1(Cc2ccccc2)[C@H]2c3cc(C(=O)N(C)C)[nH]c3C[C@H]2CN1C(=O)c1ccccc1 | -1.08 | -0.0276 | -0.78 | 0.047 | -0.458 | -0.592 | -0.562 (inactive) | 0.816 | -0.807 | 0.121 (inactive) |
| CCCc1cc2c(n1Cc1cccc(Cl)c1)C(C)C1CN(C(=O)c3ccccc3)C(C)(C(=O)OC)C21 (stereo not given) | -1.22 | -0.278 | 0.101 | -2.71 | -4.69 | 1.4 | -1.82 (inactive) | -0.795 | -1.61 | -0.474 (inactive) |
| CCCc1cc2c(n1Cc1ccc(C)cc1)C(C)C1CN(C(=O)c3ccccc3)C(C)(C(=O)OC)C21 (stereo not given) | 0.345 | -0.441 | 1.11 | -2.84 | -4.73 | 2.34 | -0.268 (inactive) | 0.00271 | -1.59 | -1.58 (inactive) |
